The record followed here is PubChem BioAssay AID1259374 (The Scripps Research Institute Molecular Screening Center, 2018).

Structures are written as SMILES. Among all 650,000 compounds or so, about 5,900 (0.91%) were called active. No stated cut-off is given here; in the data, active means inhibition above about 50%; inactive means the rest. The list comes from a sample in which actives are over-represented; it also holds similar structures and randomly drawn compounds.

Microphthalmia-associated transcription factor (Homo sapiens), sequence (O75030 whole entry, looked up): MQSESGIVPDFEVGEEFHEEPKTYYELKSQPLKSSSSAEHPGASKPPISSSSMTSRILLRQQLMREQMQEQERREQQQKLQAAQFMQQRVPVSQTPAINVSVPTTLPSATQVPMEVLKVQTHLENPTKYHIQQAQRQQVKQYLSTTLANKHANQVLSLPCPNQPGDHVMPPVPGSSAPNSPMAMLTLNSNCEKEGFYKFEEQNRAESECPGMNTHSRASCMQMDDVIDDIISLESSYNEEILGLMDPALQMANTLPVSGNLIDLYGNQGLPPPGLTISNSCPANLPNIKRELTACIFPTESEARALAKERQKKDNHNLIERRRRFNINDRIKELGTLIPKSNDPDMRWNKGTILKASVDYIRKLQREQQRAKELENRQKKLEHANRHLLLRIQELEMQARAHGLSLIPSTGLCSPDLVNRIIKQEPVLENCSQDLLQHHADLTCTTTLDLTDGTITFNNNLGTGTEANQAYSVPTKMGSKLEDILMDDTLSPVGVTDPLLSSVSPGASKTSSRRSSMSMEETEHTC

This assay addresses Microphthalmia-associated transcription factor (Homo sapiens) (UniProt O75030). Put plainly: MITF inhibitors, primary screen, biochemical, AlphaScreen, human (AID 1259374).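 Further: 0% = vehicle wells with protein.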 As to conditions: AlphaScreen MITF homodimerization, bead proximity signal; at 2.6 µM; active compounds read high. Background: Bead proximity is the source of the signal in Alpha formats.
As usually defined, the inhibition is the change of the read-out against control, counted positive when it falls. As for `Cc1ccc(C(C)(C)C)c(OCCN2CCNCC2)c1`, the inhibition was 46.6% (inactive).

For the molecule `COc1ccccc1N(C(C)=O)C1C=CS(=O)(=O)C1` (stereo unspecified), the inhibition was 1.71% (inactive).

Regarding `O=C(CCN1C(=O)/C(=C\c2ccco2)SC1=S)Nc1cccc(C(=O)O)c1`, the inhibition is 2.65% (inactive).

With `CC(=O)/C=C/c1oc2ccccc2c1-c1ccc(C)o1`, the inhibition is 21.6% (inactive).

`CCc1ccc(C(=O)N2CCN3C(=O)[C@H](CO)NC(=O)[C@H]3C2)cc1`: the inhibition is -8.93% (inactive).

For `COc1ccc(/C(O)=C/c2nc3cc(C)ccc3oc2=O)cc1OC`, the inhibition is 3.89% (inactive).

Take `Cc1noc(C)c1S(=O)(=O)N1CCN(Cc2nc3ccccc3n2C)CC1`: the inhibition is 8.13% (inactive).

For the molecule `CCOC(=O)c1ccc(-n2c(=S)sc3c2nc(SCC(=O)N2CCCC2)n2c4ccccc4nc32)cc1`, the inhibition was -3.4% (inactive).

As to `O=C(Nc1ccc(Cl)c(Cl)c1)C1C2C=CC3(O2)C1C(=O)N(Cc1cccs1)C3C(=O)NC1CCCCC1` (stereo unspecified), the inhibition was 6.14% (inactive).

As to `O=C(c1cccs1)N1CCN(S(=O)(=O)c2ccc(Cl)cc2)CC1`, the inhibition is -0.92% (inactive).

Turning to `Cc1c(C(=O)Nc2ccc(F)cc2)sc2ncnc(N3CCc4ccccc4C3)c12`, the inhibition was -2.5% (inactive).

As to `OCCN1CCN(C(c2ccc(F)cc2)c2ccc3cccnc3c2O)CC1` (stereo unspecified), the inhibition is 50.6% (active).

`Cc1cccc(CN2CCC(N3CCN(C(=O)c4cccs4)CC3)CCC2=O)c1` (stereo unspecified): the inhibition was -6.77% (inactive).

As to `O=C(c1ccccc1)c1ccc(OCC(O)CNCC2CCCO2)cc1` (stereo unspecified), the inhibition was 12.1% (inactive).

For `CC(Oc1cccc(Cl)c1)C(=O)Nc1ccccc1C(=O)N1CCN(Cc2ccccc2)CC1` (stereo unspecified), the inhibition is 4.29% (inactive).

Regarding `Cc1ccc(NC(=O)c2c(N)sc3c2CCCCC3)cc1`, the inhibition is -9.3% (inactive).

With `COc1ccc(CN2CCN(Cc3cccnc3)CC2)cc1OCc1ccccc1`, the inhibition was 75.8% (active).

On to `CCOc1cccc(C2C(C(=O)OCCOc3ccccc3)=C(C)NC3=C2C(=O)CCC3)c1` (stereo unspecified), for which the inhibition was 59.2% (active).

In the case of `O=C(O)CN1C(=O)/C(=C\c2ccc(O)c(Br)c2)SC1=S`, the inhibition was 17.2% (inactive).

Regarding `CCOC(=O)C1CCCN(c2c(OCC)c(=O)c2=O)C1` (stereo unspecified), the inhibition is -5.33% (inactive).

Consider `Cc1ccccc1-n1c(SCC(=O)Nc2ccc(C(N)=O)cc2)nnc1-c1ccncc1`, for which the inhibition is 24.8% (inactive).

For `COc1ccc(CN2CCN(Cc3ccccc3OC)CC2)cc1Br`, the inhibition was 77.2% (active).

`COc1cccc(OC)c1C(=O)OCC(=O)/C(C#N)=C(\C)N`: the inhibition is -4.31% (inactive).

With `CCOc1cc(C2C3=C(CCCC3=O)N(CC)C3=C2C(=O)CCC3)cc(Cl)c1O`, the inhibition is 3.45% (inactive).

In the case of `CCOc1cccc(C(=O)Nc2ccc3oc(-c4ccc(Cl)c(Cl)c4)nc3c2)c1`, the inhibition is 4.15% (inactive).

On to `Cc1nn(C(=O)N2CCOCC2)c(C)c1Br`, for which the inhibition was 13.6% (inactive).

Take `CCc1cccc(OCCOCCn2ccnc2)c1`: the inhibition was 65.1% (active).

Regarding `CC(=O)Nc1cccc(NC(=O)Cn2cnc3c(nnn3Cc3ccccc3F)c2=O)c1`, the inhibition is 11.8% (inactive).

For the molecule `Cc1nc(NC(=O)c2cc(Br)ccc2Cl)sc1C`, the inhibition was 53.2% (active).

Take `CCC(C)Oc1cccc(OCCN2CCN(C)CC2)c1` (stereo unspecified): the inhibition is -22.9% (inactive).

For `O=C(Cn1cncn1)NCCCOc1cccc(CN2CCCCCCC2)c1`, the inhibition is -3.47% (inactive).

Take `COc1ccc(/C=C/C(=O)OCCN2CCOCC2)cc1`: the inhibition is 12.6% (inactive).

Regarding `COC(=O)c1ccccc1S(=O)(=O)C1CCN(Cc2cccnc2)CC1`, the inhibition is 13.1% (inactive).

As for `CCOC(=O)N/N=C/c1ccc(OS(=O)(=O)c2ccc(C)cc2)c(OC)c1`, the inhibition is 2.78% (inactive).

`CCN1C(=O)/C(=C/c2ccc(-c3ccc(Br)cc3)o2)N(CC)C1=S`: the inhibition was -10.4% (inactive).

With `CCOc1ccccc1NC(=O)c1ccccc1NC(=O)c1ccc(OC)cc1`, the inhibition was -3.48% (inactive).

With `CC(C)(C)n1nnnc1C(c1ccc2ncccc2c1)N1CCSCC1` (stereo unspecified), the inhibition is 65.2% (active).

For `O=c1[nH]nc(SCc2ccc(Cl)cc2)c(=O)[nH]1`, the inhibition was 4.19% (inactive).

In the case of `O=c1oc(-c2cccc3ncccc23)nn1Cc1cccnc1`, the inhibition was -6.6% (inactive).

Regarding `COc1cccc(N2CCN(Cc3cccs3)CC2)c1`, the inhibition is 42.8% (inactive).

As for `CCOc1ccc(-c2ccc(C)c(NC(=O)c3cccs3)c2)nn1`, the inhibition was 0.28% (inactive).

Take `COc1ccc(NC(=O)c2cc(S(=O)(=O)NCCc3ccccc3)ccc2F)cc1`: the inhibition was 9.24% (inactive).

As to `O=C(NCCc1ccccc1)c1c[nH]c2ccc(S(=O)(=O)N3CCc4ccccc43)cc2c1=O`, the inhibition was 5.29% (inactive).

In the case of `C#CC(C)(C)OC(=O)C1C2C=CC(C2)C1C(=O)O` (stereo unspecified), the inhibition was 21.6% (inactive).

Consider `CC(C)CCCN1CCC(N2CCN(Cc3ccc4c(c3)OCO4)CC2)CCC1=O` (stereo unspecified), for which the inhibition is -10.8% (inactive).

Turning to `COc1cccc(CN2CCN(Cc3ccc(C(F)(F)F)cc3)CC2)c1OC`, the inhibition is 77.8% (active).

Turning to `COc1cc(Br)cc(/C=N\NC(=O)c2ccc(C)nc2)c1O`, the inhibition is 60.8% (active).

Turning to `COc1ccc(-c2noc(=O)n2CC(=O)N(c2ccccc2)c2ccccc2)cc1`, the inhibition is 2.22% (inactive).

For the molecule `O=S(=O)(c1ccc(F)cc1)N1CCN(Cc2ccccc2C(F)(F)F)CC1`, the inhibition is 59.6% (active).

As to `COc1ccc(C(=O)COC(=O)CNS(=O)(=O)/C=C/c2ccc(C)cc2)cc1OC`, the inhibition was 74.8% (active).

For `O=C(CSc1ccccc1)Nc1nc(-c2ccccn2)cs1`, the inhibition is 0.84% (inactive).

On to `COc1cc(C(=O)N2CCCC2)c([N+](=O)[O-])cc1OC`, for which the inhibition was 9.4% (inactive).

`COc1ccc(CN2CCN(Cc3cccc(Br)c3)CC2)c(OC)c1`: the inhibition is 72.2% (active).

Regarding `OC[C@@H]1CCCN1Cc1nc(-c2ccccn2)no1`, the inhibition was 7.1% (inactive).

Consider `Cc1ccc(C(C)C)c(OCc2n[nH]c(=S)n2C)c1`, for which the inhibition was 2.35% (inactive).

In the case of `Cc1nc(NCCCN2CCOCC2)cc(-c2ccccn2)n1`, the inhibition was 12.2% (inactive).

`COc1cc(C(=O)Nc2cnc(NC(=O)c3ccccc3)cc2C)cc(OC)c1OC`: the inhibition is 12.9% (inactive).

As to `Cc1cc(C(C)(C)C)ccc1OCCOCCNCCN`, the inhibition was 5.37% (inactive).

In the case of `CCC1CCCCN1Cc1c(O)ccc2c(=O)c(Oc3ccc(OC)cc3)c(C(F)(F)F)oc12` (stereo unspecified), the inhibition was -1.92% (inactive).

On to `CCCC(=O)NC(c1ccccc1OC)c1cc([N+](=O)[O-])c2cccnc2c1O` (stereo unspecified), for which the inhibition is 56.2% (active).

Take `CCN(CC(=O)NCc1ccc(Cl)cc1)Cn1nnc2ccccc21`: the inhibition is 85.1% (active).

As to `COc1cc(Nc2ncnc3c2nc(N2CCOCC2)n3C(C)C)cc(OC)c1OC`, the inhibition was 54.5% (active).

As for `COc1ccc(-c2ncc(C)c(NC3CCN(Cc4ccccc4)CC3)n2)cc1`, the inhibition was 9.68% (inactive).

As for `Cc1cccc(NC(=O)c2sc3nc4c(cc3c2N)CCC4)c1C`, the inhibition is 21.2% (inactive).

Regarding `CN(C)CCN1C(=O)C(=O)/C(=C(\O)c2ccc(S(=O)(=O)N(C)C)cc2)C1c1ccc(C(C)(C)C)cc1` (stereo unspecified), the inhibition is 13.9% (inactive).

Consider `Cc1ccc(SCC(=O)NCc2nc(-c3ccc(C)cc3)no2)cc1`, for which the inhibition was -3.11% (inactive).
